Measured values reported in the supplement of paper PMC6555819.

The sequences below were run on PPARg:RXRa 270nM:90nM, anti-RXR (NR concentration 270 nM, RXRa partner concentration 90 nM) (assay: PBM binding z-score (relative to random genomic background probes); higher = stronger binding; sequences stand for … in GC…GCGATTGACAGCGTAGAATGAAGG).
Outline: (§1)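 Regression normalization was applied to scanned fluorescence from custom Agilent 4×180K protein-binding microarrays. Before scanning, arrays were incubated 1 h with ligand-free nuclear receptor dimers, and binding was detected with antibodies against each partner (one per run). Binding z-scores use the random background probes as reference.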

In order of rising PBM binding z-score:
1. CCTAGCAGGCCAGGGTCCCTCAAGCATTTCGCTT  -0.699
2. CGAACTAGTTCAGAACAGGACAGTGAAGGATGAT  -0.523
3. AGAATGAGGCTATTAAGATCAGGGAATTGCGGTC  -0.417
4. AGAACGAGGACAATGAGTTGATAGCACGGGTGGC  -0.0649
5. TCGAGTAGGTTAGTGGCATTCAGAATGGCGTCGA  0.534
6. TCTCGGAGGACACTAAGGTCAGAGCTTTCCAGAG  1.84
7. AGAGTGAGGTTAAGATCAGGGAAACAGAATACAT  2.13
8. ATCTCTAGGTAACAAGTTCAGGGAAAGAGAGGAC  2.3
9. TCATATAGGTAAACAGGTGAATGTCCGTAAGTTA  3.18
10. CCTACTGGGCCATCAGGTCATCGATATCAACGTT  3.65
11. ATCGAAAGGTCGTGAGGTGAGTCTACAGAAAGGC  4.19
12. AGTCAAAGTTCAGGACGAGGTAACTTAAAGCACG  4.85
13. TCATATAGGTAAACAGGTCAAAGTCCGTAAGTTA  5.37
14. CGTCCAAGGTCAAGGTAAGTGAAAGAGACTCGAA  5.51
15. AGTCAAAGTTCATCTAGGTACCGTAAGATATGCT  6.29
16. GGAAGGAGGGCAAAGTTGATAGCATCTGTCGACG  7.29
17. TCTAGTTGGTCAAAGGTCACTCACTCGAAATGCG  10

The sequences below were run on PPARg:RXRa 30nM:10nM, anti-RXR (NR concentration 30 nM, RXRa partner concentration 10 nM) in the same assay as above.
Outline: as §1

In order of falling PBM binding z-score:
1. TCTAGTTGGTCAAAGGTCACTCACTCGAAATGCG  10.6
2. GCTTACGGGTCAAAGGTTATAGCTTGAATAGAAT  8.76
3. GGAAGGAGGGCAAAGTTGATAGCATCTGTCGACG  7.65
4. CAAACTAGGTCAAGGTCACAGTCGGTTTGTGCCA  6.72
5. TCATATAGGTAAACAGGTCAAAGTCCGTAAGTTA  4.97
6. CCGAGTAGGTTATAGGGCATTCAGGCAACGGTGA  4.96
7. TCATATAGGTAAACAGGTGAATGTCCGTAAGTTA  3.86
8. TCTTGTAGATCTAAGGTTAAGAAAGCCGAAGCCT  3.41
9. AGTCAAAGTTCATCTAGGTACCGTAAGATATGCT  3.36
10. ACTAGCCGGCCAAGGGTCACTCAAGATTAGTCCG  3.35
11. TCATGTAGGTAAATGCTAGGTGAAAGTCCGATCT  2.88
12. TCTGCAAGGTCAACGATGGTCAGCTAATCTGCTA  2.86
13. ACTTACGGGTCAACGAGGTTATAGTACGCGTATA  2.24
14. TCTCGGAGGACACTAAGGTCAGAGCTTTCCAGAG  2.1
15. AGTCAAAGTTCAGGACGAGGTAACTTAAAGCACG  2.02
16. CGTCCAAGGTCAAGGTAAGTGAAAGAGACTCGAA  1.81
17. CCTACTGGGCCATCAGGTCATCGATATCAACGTT  1.59
18. CCTTACGGGTCACTACAGGTTATAGCATCGGAGT  1.46
19. CCTTACGGGTCACTCCAGGGTATAGCATCGGAGT  1.19
20. ATCGAAAGGTCGTGAGGTGAGTCTACAGAAAGGC  1.17
21. ATCTCTAGGTAACAAGTTCAGGGAAAGAGAGGAC  1.06
22. TAGCCTAGGTCATTGGGCCAGTATTGTACGCATC  1.04
23. TCGAGTAGGTTAGTGGCATTCAGAATGGCGTCGA  0.972
24. AGAGTGAGGTTAAGATCAGGGAAACAGAATACAT  0.952
25. TAGCTTAGGTCATGGGCCAGTATACCACGCGAAC  0.853
26. AGAATGAGGTTATACGGAGATCAGGGAAGAAAGT  0.685
27. TCGAGTACGTTAGGGGCATTCAGAATGGCGTCGA  0.448
28. CCGACTGGGGCATGAGGTTACCATAAGCCAGCCC  0.402
29. ATCTCTAGGTAACAAGTCCAGTGAAAGAGAGGAC  0.317
30. CCGAGTAGGTTATTGGGCATTCAGGCAACGGTGA  0.262
31. GTGACTGGGGCATCAGCAGGTTACCATAACTTAA  0.217
32. CTCGAAAGGTTGGTTGAGGTGAGTATACGGATAA  0.0087
33. ACAGACAGGTGATGAAGGTAACTCGGGCTATCAT  -0.0607
34. AGAACGAGGACAATGAGTTGATAGCACGGGTGGC  -0.0875
35. AGAATGAGGCTATTAAGATCAGGGAATTGCGGTC  -0.0887
36. CGAACTAGTTCAGAACAGGACAGTGAAGGATGAT  -0.163
37. AGAATGAGGTTGTTAAGATCAGGGAATTGCGGTC  -0.197
38. GCTGCTAGGTCAGGTTGGTCACCTAACGGGTACG  -0.264
39. CCTAGCAGGCCAGGGTCCCTCAAGCATTTCGCTT  -1.41

The sequences below were run on PPARg:RXRa 90nM:30nM, anti-RXR (NR concentration 90 nM, RXRa partner concentration 30 nM) in the same assay as above.
Outline: as §1

In order of falling PBM binding z-score:
1. TCTAGTTGGTCAAAGGTCACTCACTCGAAATGCG  12.1
2. GCTTACGGGTCAAAGGTTATAGCTTGAATAGAAT  10.9
3. GGAAGGAGGGCAAAGTTGATAGCATCTGTCGACG  8.18
4. CAAACTAGGTCAAGGTCACAGTCGGTTTGTGCCA  8.13
5. CCGAGTAGGTTATAGGGCATTCAGGCAACGGTGA  6.5
6. TCATATAGGTAAACAGGTCAAAGTCCGTAAGTTA  5.43
7. AGTCAAAGTTCATCTAGGTACCGTAAGATATGCT  5.38
8. ACTAGCCGGCCAAGGGTCACTCAAGATTAGTCCG  5.18
9. ACTTACGGGTCAACGAGGTTATAGTACGCGTATA  4.29
10. TCTGCAAGGTCAACGATGGTCAGCTAATCTGCTA  4.09
11. TCTTGTAGATCTAAGGTTAAGAAAGCCGAAGCCT  4.08
12. CGTCCAAGGTCAAGGTAAGTGAAAGAGACTCGAA  4.01
13. AGTCAAAGTTCAGGACGAGGTAACTTAAAGCACG  3.7
14. TCATATAGGTAAACAGGTGAATGTCCGTAAGTTA  3.58
15. CCTACTGGGCCATCAGGTCATCGATATCAACGTT  3.22
16. ATCGAAAGGTCGTGAGGTGAGTCTACAGAAAGGC  2.92
17. CCTTACGGGTCACTACAGGTTATAGCATCGGAGT  2.62
18. TCATGTAGGTAAATGCTAGGTGAAAGTCCGATCT  2.6
19. CCTTACGGGTCACTCCAGGGTATAGCATCGGAGT  2.52
20. TAGCCTAGGTCATTGGGCCAGTATTGTACGCATC  2.35
21. TAGCTTAGGTCATGGGCCAGTATACCACGCGAAC  2.08
22. ATCTCTAGGTAACAAGTTCAGGGAAAGAGAGGAC  1.99
23. TCTCGGAGGACACTAAGGTCAGAGCTTTCCAGAG  1.81
24. CCGACTGGGGCATGAGGTTACCATAAGCCAGCCC  1.62
25. CCGAGTAGGTTATTGGGCATTCAGGCAACGGTGA  1.6
26. ATCTCTAGGTAACAAGTCCAGTGAAAGAGAGGAC  1.45
27. AGAATGAGGTTATACGGAGATCAGGGAAGAAAGT  1.45
28. AGAGTGAGGTTAAGATCAGGGAAACAGAATACAT  1.36
29. GTGACTGGGGCATCAGCAGGTTACCATAACTTAA  0.996
30. TCGAGTAGGTTAGTGGCATTCAGAATGGCGTCGA  0.858
31. TCGAGTACGTTAGGGGCATTCAGAATGGCGTCGA  0.552
32. CTCGAAAGGTTGGTTGAGGTGAGTATACGGATAA  0.291
33. GCTGCTAGGTCAGGTTGGTCACCTAACGGGTACG  0.22
34. AGAATGAGGTTGTTAAGATCAGGGAATTGCGGTC  -0.0831
35. AGAACGAGGACAATGAGTTGATAGCACGGGTGGC  -0.147
36. ACAGACAGGTGATGAAGGTAACTCGGGCTATCAT  -0.242
37. AGAATGAGGCTATTAAGATCAGGGAATTGCGGTC  -0.313
38. CGAACTAGTTCAGAACAGGACAGTGAAGGATGAT  -0.675
39. CCTAGCAGGCCAGGGTCCCTCAAGCATTTCGCTT  -0.959
